# Data as given in PubChem BioAssay (Tox21).
# Where “and” joins values, the source holds several entries; their conditions need not be identical. Equal entries are not always repeated. Records with an inconclusive call do not appear. A call without a number means that no potency is given here. Calls of active or inactive are those of the source. Unless noted, calls follow the shape of the dose curve; as a rule, active = well fitted curve in the direction sought with a large enough effect in the repeat runs; inconclusive = weak or mixed curves; inactive = no such curve, though single readings can be large; an effect the other way counts as inactive or inconclusive.
# Legend:
# [1] = qHTS assay to identify small molecule agonists of the estrogen receptor alpha (ER-alpha) signaling pathway in the presence of an antagonist - cell viability counter screen (AID 1259386);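 also: cells exposed to compounds for 22 h at 37 °C before the viability read; nearly all actives have a fitted effect of over 30% in size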; also: potency is read from the fitted curve at half-maximal effect
# In short: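 Using estrogen-depleted VM7Luc4E2 cells, the 15-concentration compound series was applied together with 10.0nM ICI-182,780 and incubated 22hr at 37C/5% CO2. Cell viability was then scored by CellTiter-Fluor.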
# [2] = molecular target: Progesterone receptor (Homo sapiens) (UniProt P06401); assay: qHTS assay to identify small molecule agonists of the progesterone receptor (PR) signaling pathway (AID 1346784; calls by dose curve; also: nearly all actives have a fitted effect of over 30% in size; also: potency is read from the fitted curve at half-maximal effect)
# Sequence of Progesterone receptor (Homo sapiens) (P06401 whole entry, looked up): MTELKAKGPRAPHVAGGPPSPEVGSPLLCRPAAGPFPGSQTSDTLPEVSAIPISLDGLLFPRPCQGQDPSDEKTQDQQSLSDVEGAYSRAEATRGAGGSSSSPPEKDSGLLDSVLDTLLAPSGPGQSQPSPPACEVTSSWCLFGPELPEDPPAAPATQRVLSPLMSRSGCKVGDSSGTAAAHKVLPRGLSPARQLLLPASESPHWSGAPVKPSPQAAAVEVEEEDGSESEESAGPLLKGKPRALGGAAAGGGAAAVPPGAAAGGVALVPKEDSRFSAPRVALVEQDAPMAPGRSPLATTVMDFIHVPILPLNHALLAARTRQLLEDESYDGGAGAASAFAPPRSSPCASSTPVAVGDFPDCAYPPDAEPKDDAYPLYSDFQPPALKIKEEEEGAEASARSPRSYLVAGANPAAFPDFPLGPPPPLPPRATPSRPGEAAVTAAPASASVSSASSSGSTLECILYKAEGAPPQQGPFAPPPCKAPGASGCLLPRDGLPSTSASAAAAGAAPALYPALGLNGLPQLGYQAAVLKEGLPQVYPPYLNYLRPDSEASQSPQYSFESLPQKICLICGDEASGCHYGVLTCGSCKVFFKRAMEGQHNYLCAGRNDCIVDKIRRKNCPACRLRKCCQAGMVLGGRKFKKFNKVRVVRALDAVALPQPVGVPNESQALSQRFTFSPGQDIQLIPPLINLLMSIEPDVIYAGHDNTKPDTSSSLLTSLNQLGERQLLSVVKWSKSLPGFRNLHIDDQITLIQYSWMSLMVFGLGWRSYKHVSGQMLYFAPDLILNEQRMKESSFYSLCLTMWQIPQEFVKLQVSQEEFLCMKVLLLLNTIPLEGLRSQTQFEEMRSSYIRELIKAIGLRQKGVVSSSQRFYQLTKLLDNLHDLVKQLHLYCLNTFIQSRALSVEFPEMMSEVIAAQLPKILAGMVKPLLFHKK
# In short: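 Seed PR-UAS-bla HEK 293T cells (2% charcoal-stripped FBS), incubate 6 hr at 37C; add compounds in DMSO, 16 hr at 37C; add LiveBLAzer B/G substrate, 2 hr RT; read fluorescence intensity.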
# [3] = qHTS assay to identify small molecule agonists of the progesterone receptor (PR) signaling pathway - cell viability counter screen (AID 1346799; calls by dose curve; also: nearly all actives have a fitted effect of over 45% in size; also: potency is read from the fitted curve at half-maximal effect)
# In short: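 Using the same plates as the PR reporter screen, HEK293T PR-UAS-bla cells received compounds for 16 hr at 37C and were then lysed with CellTiter-Glo; luminescence was read 30 min later at room temperature.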
# [4] = qHTS assay to identify small molecule antagonists of the TGF-beta/Smad signaling pathway - cell viability counter screen (AID 1346824); also: nearly all actives have a fitted effect of over 50% in size
# In short: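 SBE-bla HEK 293T cells, incubated overnight, then compound plus 0.25 ng/mL TGF-beta1 (stock added) for 5 hr at 37 C. Viability was read in the same wells by CellTiter-Glo luminescence after 30 min at room temperature.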
# [5] = qHTS assay to identify small molecule agonists of the TGF-beta/Smad signaling pathway - cell viability counter screen (AID 1346829); also: top concentration of the series differs between compounds; nearly all actives have a fitted effect of over 45% in size
# In short: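 HEK 293T SBE-bla line, 5 hr compound exposure at 37 C, multiplexed CellTiter-Glo viability read by luminescence.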
# [6] = qHTS assay to identify small molecule agonists of the TGF-beta/Smad signaling pathway (AID 1346859; active = well fitted activation curve with a large enough effect in the signal ratio in the repeat runs, not every such curve was filed as active; the % refers to the signal ratio; also: series mostly up to about 77 µM)
# In short: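 Beta-lactamase reporter activity downstream of Smad binding elements was measured in stably transfected HEK 293T cells; compounds were incubated for 5 hr, substrate for 2 hr at room temperature.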
# [7] = molecular target: Thyrotropin-releasing hormone receptor (Homo sapiens) (UniProt P34981); assay: qHTS assay to identify small molecule antagonists of the thyrotropin-releasing hormone receptor (TRHR) signaling pathway (AID 1346877; active = well fitted inhibition curve with a large enough effect in the repeat runs, not every such curve was filed as active; also: series mostly up to about 51 µM)
# Sequence of Thyrotropin-releasing hormone receptor (Homo sapiens) (P34981 whole entry, looked up): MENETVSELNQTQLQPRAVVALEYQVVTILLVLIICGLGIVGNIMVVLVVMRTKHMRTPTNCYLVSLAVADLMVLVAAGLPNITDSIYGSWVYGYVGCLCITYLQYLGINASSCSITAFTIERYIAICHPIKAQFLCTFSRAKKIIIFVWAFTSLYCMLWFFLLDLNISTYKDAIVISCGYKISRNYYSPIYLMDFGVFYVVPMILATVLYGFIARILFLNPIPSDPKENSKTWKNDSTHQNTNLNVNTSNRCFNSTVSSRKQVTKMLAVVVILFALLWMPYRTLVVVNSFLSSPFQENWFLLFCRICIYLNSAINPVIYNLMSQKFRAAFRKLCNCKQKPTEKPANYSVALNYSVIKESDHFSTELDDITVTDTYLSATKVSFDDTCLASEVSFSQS
# In short: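 Calcium signal in dye-loaded TRHR/HEK293 cells; compounds added 5 min before TRH (1 nM final); fluorescence monitored 3 min at 1 s steps.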
# [8] = molecular target: Thyrotropin-releasing hormone receptor (Homo sapiens) (UniProt P34981); assay: qHTS assay to identify small molecule agonists of the thyrotropin-releasing hormone receptor (TRHR) signaling pathway (AID 1346891; calls by dose curve;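 also: HEK293 cells expressing TRHR with calcium dye readout; series mostly up to about 58 µM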)
# In short: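 Overnight-plated (18 h, 37 °C, 5% CO2) TRHR-Hek293 cells; 2 h calcium dye at 37 °C; compound in DMSO; 3-min kinetic fluorescence read.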
# [9] = Human pregnane X receptor (PXR) small molecule agonists, qHTS cell viability counter screen (AID 1346977); also: nearly all actives have a fitted effect of over 50% in size; also: potency is read from the fitted curve at half-maximal effect
# In short: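 After a 5hr pre-incubation, PXR-Luc HepG2 cells received compounds plus positive control in DMSO and were kept 24hr at 37C. Cell viability was quantified by fluorescence from CellTiter-Fluor added for the final hour.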
# [10] = Caspase-3/7 induction in HepG2 cells by small molecules, qHTS assay (AID 1346978); also: nearly all actives have a fitted effect of over 15% in size; also: potency is read from the fitted curve at half-maximal effect
# In short: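 Wild-type HepG2 cells, 2,000/well, settled 5 hr at 37 C and 5% CO2, then compound-treated for 17 hr; caspase-3/7 activity read by luminescent Caspase-Glo 3/7 after 30 min at room temperature.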
# [11] = Caspase-3/7 induction in CHO-K1 cells by small molecules, qHTS cell viability counter screen (AID 1346979); also: nearly all actives have a fitted effect of over 35% in size; also: potency is read from the fitted curve at half-maximal effect
# In short: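 Multiplexed with Caspase-Glo 3/7 in CHO-K1 cells, this counter screen added CellTiter-Fluor after 16hr of compound exposure and recorded fluorescence 1hr later.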
# [12] = Caspase-3/7 induction in CHO-K1 cells by small molecules, qHTS assay (AID 1346980); also: nearly all actives have a fitted effect of over 15% in size; also: potency is read from the fitted curve at half-maximal effect
# In short: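 Wild-type CHO-K1 cells exposed to compounds for 17hr at 37 C, 5% CO2. Caspase-3/7 activity then measured by Caspase-Glo 3/7 luminescence after 30min at room temperature.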
# [13] = Caspase-3/7 induction in HepG2 cells by small molecules, qHTS cell viability counter screen (AID 1346981); also: nearly all actives have a fitted effect of over 30% in size; also: potency is read from the fitted curve at half-maximal effect
# In short: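 After a 5-hr attachment period at 37 C and 5% CO2, wild-type HepG2 cells received compounds in DMSO. Sixteen hours later CellTiter-Fluor was dispensed and the fluorescent signal quantified after a further hour.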
# [14] = molecular target: Nuclear receptor subfamily 1 group I member 2 (Homo sapiens) (UniProt O75469); assay: Human pregnane X receptor (PXR) small molecule agonists, qHTS assay (AID 1346982); also: nearly all actives have a fitted effect of over 35% in size; also: potency is read from the fitted curve at half-maximal effect
# Sequence of Nuclear receptor subfamily 1 group I member 2 (Homo sapiens) (O75469 whole entry, looked up): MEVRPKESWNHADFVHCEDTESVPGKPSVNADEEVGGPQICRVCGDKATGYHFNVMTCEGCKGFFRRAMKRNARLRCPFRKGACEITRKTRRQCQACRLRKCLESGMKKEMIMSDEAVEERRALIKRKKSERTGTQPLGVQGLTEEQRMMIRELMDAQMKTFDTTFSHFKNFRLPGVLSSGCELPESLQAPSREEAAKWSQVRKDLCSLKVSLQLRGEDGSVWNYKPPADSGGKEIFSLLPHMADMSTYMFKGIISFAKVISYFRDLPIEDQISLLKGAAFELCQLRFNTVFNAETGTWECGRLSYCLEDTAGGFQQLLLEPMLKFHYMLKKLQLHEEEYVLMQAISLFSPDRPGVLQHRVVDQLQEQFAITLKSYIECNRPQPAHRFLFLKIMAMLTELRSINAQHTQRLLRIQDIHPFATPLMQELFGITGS
# In short: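 Tox21 qHTS; PXR-Luc HepG2; compounds pinned from DMSO; 24 hr, 37 C; ONE-Glo luciferase detection, 30 min room temperature.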
# [15] = molecular target: Cytochrome P450 2D6 (Homo sapiens) (UniProt P10635); assay: Cytochrome P450 Family 2 Subfamily D Member 6 (CYP2D6) small molecule antagonists: luciferase reporter qHTS assay (AID 1671196); also: nearly all actives have a fitted effect of over 50% in size; also: potency is read from the fitted curve at half-maximal effect
# Sequence of Cytochrome P450 2D6 (Homo sapiens) (P10635 whole entry, looked up): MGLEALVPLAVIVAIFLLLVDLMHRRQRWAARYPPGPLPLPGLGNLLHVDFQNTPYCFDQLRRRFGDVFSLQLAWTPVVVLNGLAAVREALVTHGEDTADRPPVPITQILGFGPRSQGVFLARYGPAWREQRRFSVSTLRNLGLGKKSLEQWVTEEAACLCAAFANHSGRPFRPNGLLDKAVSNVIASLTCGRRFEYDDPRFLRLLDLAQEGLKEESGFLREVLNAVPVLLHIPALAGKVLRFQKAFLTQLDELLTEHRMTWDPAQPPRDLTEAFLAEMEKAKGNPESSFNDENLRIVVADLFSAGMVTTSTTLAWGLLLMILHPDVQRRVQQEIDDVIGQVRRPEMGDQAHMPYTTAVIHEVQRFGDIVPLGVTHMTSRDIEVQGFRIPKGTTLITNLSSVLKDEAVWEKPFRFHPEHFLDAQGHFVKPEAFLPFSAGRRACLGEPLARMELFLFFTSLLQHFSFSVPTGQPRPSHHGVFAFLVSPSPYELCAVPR
# In short: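 Room-temperature luminescent CYP2D6 activity assay: compound preincubated 10 min with enzyme–substrate mix, NADPH-initiated reaction 1 h, detection reagent 20 min before reading.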
# [16] = molecular target: Nuclear receptor subfamily 1 group I member 2 (Homo sapiens) (UniProt O75469); assay: CYP3A4 induction through human pregnane X receptor (PXR) by small molecules, qHTS assay (AID 1346984); also: nearly all actives have a fitted effect of over 40% in size
# In short: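 Cells (DPX-2; HepG2 with PXR element plus CYP3A4-promoter luciferase) settled 5hr, then were treated 24hr at 37C. A 3hr, 3uM-final Luciferin-IPA step preceded luminescence measurement with One-Glo.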
# [17] = molecular target: Nuclear receptor subfamily 1 group I member 2 (Homo sapiens) (UniProt O75469); assay: Human pregnane X receptor (PXR) activation by small molecules, qHTS assay (AID 1346985); also: nearly all actives have a fitted effect of over 40% in size; also: potency is read from the fitted curve at half-maximal effect
# In short: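 DPX-2 cells (HepG2 co-transfected with a PXR response element and a CYP3A4-promoter luciferase construct) were seeded at 2,000 per well, rested 5 hr at 37C, then exposed to DMSO-dissolved compounds for 24 hr. Activation was read as luciferase luminescence.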
# [18] = molecular target: Progesterone receptor (Homo sapiens) (UniProt P06401); assay: qHTS assay to identify small molecule antagonists of the progesterone receptor (PR) signaling pathway (AID 1346795; active = well fitted inhibition curve with a large enough effect in the signal ratio in the repeat runs, not every such curve was filed as active; the % refers to the signal ratio; also: potency is read from the fitted curve at half-maximal effect)
# In short: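 Screening used a GripTite HEK293T line with PR-responsive UAS-beta-lactamase. Cells were challenged with compound in the presence of 1 nM R5020 final for 16 hr at 37C; B/G FRET substrate, 2 hr room temperature, fluorescence.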
# [19] = qHTS assay to identify small molecule antagonists of the progesterone receptor (PR) signaling pathway - cell viability counter screen (AID 1346798); also: series mostly up to about 92 µM; nearly all actives have a fitted effect of over 50% in size
# In short: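 Measures cytotoxicity in parallel with the PR antagonist reporter read: HEK293T PR-UAS-bla cells get compound and R5020 for 16 hr, and remaining viable cells are quantified by CellTiter-Glo luminescence.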
SMILES,Potency [1],Potency [2],Potency [3],Potency [4],Potency [5],Potency [6],Potency [7],outcome [8],Potency [9],Potency [10],Potency [11],Potency [12],Potency [13],Potency [14],Potency [15],Potency [16],Potency [17],Potency [18],Potency [19]
Nc1nc(-c2ccccc2)cs1,inactive,inactive,inactive,inactive,inactive,inactive,inactive,inactive,inactive,inactive,inactive,inactive,inactive,27.2 µM (active),12.6 µM (active),–,–,–,–
CN(C)[C@@H](CCOc1cccc2ccccc12)c1ccccc1,inactive,inactive,–,–,inactive,inactive,inactive,inactive,–,–,–,inactive,–,–,0.871 µM (active),–,–,–,–
CC1(C)CCC[C@]2(C)[C@H]3CC(=O)O[C@]3(C)CC[C@@H]12,inactive,inactive,inactive,inactive,inactive,–,inactive,inactive,inactive,inactive,inactive,inactive,inactive,30.6 µM (active),–,–,–,–,–
C#CC1(O)CC[C@H]2[C@@H]3CCC4=CCCC[C@@H]4[C@H]3CC[C@@]21C (some centres not stated),inactive,486 nM (active),–,inactive,–,inactive,inactive,inactive,–,–,61.1 µM (active) and 26.6 µM (active),inactive,–,–,inactive,–,–,–,–
COc1c(C)c2c(c(O)c1C/C=C(\C)CCC(=O)OCCN1CCOCC1)C(=O)OC2,inactive,inactive,237 nM (active),–,inactive,inactive,inactive,inactive,inactive,inactive,0.841 µM (active),inactive,inactive,–,inactive,inactive,inactive,–,–
C[Si](Cl)(c1ccccc1)c1ccccc1,inactive,–,–,inactive,inactive,inactive,–,–,inactive,–,inactive,inactive,inactive,59.6 µM (active),–,–,–,29.9 µM (active),inactive
CCO[Si](OCC)(OCC)OCC,inactive,–,inactive,inactive,inactive,inactive,–,–,inactive,inactive,inactive,inactive,inactive,inactive,–,–,–,–,inactive
CC(C(=O)O)c1ccc2c(c1)[nH]c1ccc(Cl)cc12 (configuration not stated),inactive,–,–,inactive,inactive,–,inactive,inactive,inactive,inactive,–,inactive,inactive,inactive,inactive,inactive,inactive,inactive,inactive
COc1cc(S(=O)(=O)O)c(C)cc1N=Nc1c(O)ccc2cc(S(=O)(=O)O)ccc12,17.2 µM (active),inactive,inactive,inactive,inactive,inactive,inactive,inactive,15.4 µM (active),inactive,15.4 µM (active),inactive,19.3 µM (active),inactive,35.6 µM (active),–,–,–,–
S=C([S-])NCCNC(=S)[S-].S=C([S-])NCCNC(=S)[S-].[Mn+2].[Zn+2],inactive,inactive,–,inactive,inactive,inactive,–,–,inactive,inactive,–,inactive,inactive,5.31 µM (active),–,–,–,–,–
COC(=O)Nc1nc2ccc(C(=O)c3ccccc3)cc2[nH]1,inactive,inactive,–,inactive,inactive,–,inactive,–,inactive,inactive,–,inactive,inactive,4.22 µM (active),–,–,5.01 µM (active),–,–
CCCCCCC1CCCC(=O)O1 (configuration not stated),inactive,–,inactive,inactive,inactive,–,inactive,inactive,inactive,inactive,inactive,inactive,inactive,–,–,–,–,–,inactive
CC(C)(C)c1csc(-c2cc3cc(OCc4ccccc4CC(=O)O)ccc3o2)n1,inactive,–,–,inactive,inactive,–,inactive,inactive,61.1 µM (active),inactive,61.1 µM (active),inactive,68.6 µM (active),61.1 µM (active),inactive,–,–,43.3 µM (active),–
Cc1cc(=O)oc2cc(O)cc(O)c12,inactive,–,–,inactive,inactive,–,inactive,inactive,inactive,inactive,–,inactive,–,61.3 µM (active),inactive,–,–,inactive,–
CCOC(=O)c1ccc(C2CCC(NC[C@H](O)COc3ccc(O)c(NS(C)(=O)=O)c3)CC2)cc1 (some centres not stated),inactive,inactive,inactive,inactive,–,–,–,–,56.4 µM (active),–,–,inactive,–,inactive,58.4 µM (active),–,–,–,–
Clc1ccnc(Cl)n1,inactive,inactive,inactive,–,inactive,inactive,inactive,–,inactive,inactive,inactive,inactive,inactive,inactive,–,–,–,–,–
COc1cccc2c1C(=O)c1c(O)c3c(c(O)c1C2=O)C[C@@](O)(C(C)=O)C[C@@H]3O[C@H]1C[C@H](N)[C@H](O)[C@H](C)O1,27.5 µM (active) and 21.1 µM (active),–,inactive,inactive,inactive,–,inactive,inactive,1.09 µM (active) and 2.66 µM (active),1.38 µM (active) and 1.33 µM (active),21.8 µM (active) and 9.44 µM (active),4.89 µM (active) and 6.68 µM (active),30.8 µM (active) and 4.22 µM (active),–,–,–,–,–,inactive
